# Results taken from PubChem BioAssay (NCI).
# Compounds without any hit were thinned out: in the full panel of roughly 79,000, 15% have a hit. Values without a mark were called inactive. Activity calls are given as the source filed them. No stated cut-off is given here; in the data, active means growth inhibition above about 70%; inactive means the rest.
# Tests used:
# [1] = NCI Yeast Anticancer Drug Screen. Data for the wt2 strain (AID 169); details: S. cerevisiae wt2 strain growth inhibition, stronger effect = higher value
# In short: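 Growth of compound-treated yeast is measured and expressed as inhibition relative to vehicle-only controls.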
# [2] = NCI Yeast Anticancer Drug Screen. Data for the mlh1 strain (AID 171);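 further: 0% = growth of vehicle-treated control cultures of the same strain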; details: S. cerevisiae mlh1 strain growth inhibition, stronger effect = higher value
# In short: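 Test agents were incubated with yeast bearing a defined DNA damage repair or cell cycle control alteration; values are growth inhibition normalised to vehicle-treated cultures.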
# [3] = NCI Yeast Anticancer Drug Screen. Data for the sgs1 strain (AID 173);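 further: 0% = growth of vehicle-only control cultures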; details: S. cerevisiae sgs1 mutant, stronger effect = higher value
# In short: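 Strain with an altered DNA repair or cell cycle pathway exposed to compound. Growth then measured. Value = inhibition versus vehicle control.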
# [4] = NCI Yeast Anticancer Drug Screen. Data for the mlh1 rad18 strain (AID 175); details: S. cerevisiae mlh1 rad18 strain growth inhibition, stronger effect = higher value
# In short: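 A repair-deficient yeast strain is exposed to test compound, and growth is scored relative to vehicle-treated controls.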
# [5] = NCI Yeast Anticancer Drug Screen. Data for the rad18 strain (AID 177); details: S. cerevisiae rad18 mutant growth inhibition, stronger effect = higher value
# In short: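 DNA-repair-defective yeast; compound treatment; growth inhibition scored against vehicle.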
# [6] = NCI Yeast Anticancer Drug Screen. Data for the rad52 strain (AID 147);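 further: 0% = growth of vehicle-treated control cultures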; details: S. cerevisiae rad52 mutant growth inhibition, stronger effect = higher value
# In short: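 Growth of repair-deficient yeast cells was compared between compound-treated and vehicle-treated cultures to give percent inhibition.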
# [7] = NCI Yeast Anticancer Drug Screen. Data for the wt1 strain (AID 149);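 further: 0% = growth of vehicle-treated wt1 cultures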; details: S. cerevisiae wt1 strain (SPY 50644) growth inhibition, stronger effect = higher value
# In short: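 Each compound is tested on wt1 yeast and the loss of growth versus vehicle gives the inhibition value.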
# [8] = NCI Yeast Anticancer Drug Screen. Data for the rad50EPP+ strain (AID 151);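 further: 0% = growth of vehicle-treated control cultures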; details: S. cerevisiae rad50 mutant strain, stronger effect = higher value
# In short: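 Measured: growth inhibition of rad50EPP+ yeast. Reference: vehicle-treated controls. Screen uses strains with defined genetic alterations in DNA damage repair or cell cycle control.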
# [9] = NCI Yeast Anticancer Drug Screen. Data for the mgt1 strain (AID 153); details: S. cerevisiae mgt1 mutant growth inhibition, stronger effect = higher value
# In short: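 Compounds were applied to mgt1 mutant yeast, and growth was then compared against vehicle-treated control cultures to give percent inhibition.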
# [10] = NCI Yeast Anticancer Drug Screen. Data for the rad50 strain (AID 155);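 further: 0% = growth of vehicle-only cultures of the same strain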; details: S. cerevisiae rad50 strain growth inhibition, stronger effect = higher value
# In short: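 Vehicle-treated cultures provide the reference for the growth inhibition reported for compound-exposed, repair-deficient yeast.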
# [11] = NCI Yeast Anticancer Drug Screen. Data for the mec2-1 strain (AID 157); details: S. cerevisiae mec2-1 strain, stronger effect = higher value
# In short: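 Compounds were applied to mec2-1 yeast cells. Their growth was then compared with that of vehicle-treated cultures to give growth inhibition.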
# [12] = NCI Yeast Anticancer Drug Screen. Data for the rad14 strain (AID 159);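 further: 0% = growth of vehicle-treated control cultures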; details: S. cerevisiae rad14 strain growth inhibition, stronger effect = higher value
# In short: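 Inhibition of growth is reported for a repair-deficient yeast mutant following compound treatment, calculated relative to cultures that received vehicle.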
# [13] = NCI Yeast Anticancer Drug Screen. Data for the sgs1 mgt1 strain (AID 161);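 further: 0% = growth of cultures given vehicle only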; details: S. cerevisiae sgs1 mgt1 strain, stronger effect = higher value
# In short: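 Compounds are added to genetically altered yeast, and growth is compared with cultures given vehicle alone to give percent inhibition.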
# [14] = NCI Yeast Anticancer Drug Screen. Data for the CLN2oe strain (AID 163);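 further: 0% = growth of vehicle-only control cultures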; details: S. cerevisiae CLN2oe strain, stronger effect = higher value
# In short: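 Cells of an engineered yeast line with disturbed cell-cycle regulation are treated with compound. Inhibition of growth is then calculated relative to the vehicle-treated reference.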
# [15] = NCI Yeast Anticancer Drug Screen. Data for the cln2 rad14 strain (AID 165);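 further: 0% = growth equal to vehicle treated cultures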; details: S. cerevisiae cln2 rad14 strain, stronger effect = higher value
# In short: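 Strain: cln2 rad14 yeast, altered in cell cycle control and DNA damage repair. Read-out: growth inhibition vs vehicle.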
# [16] = NCI Yeast Anticancer Drug Screen. Data for the bub3 strain (AID 167); details: S. cerevisiae bub3 mutant strain, stronger effect = higher value
# In short: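 Mutant yeast screening strain plus compound; vehicle-treated cultures serve as the 0% inhibition reference.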
# [17] = at 5.0 µM (retest, dose inferred, filed as 0.5)
# [18] = at 50.0 µM (retest, dose inferred, filed as 5.0)
compound,measurement,setting,value
COc1cc(OC)c(CSCC(NC(=O)OCC2c3ccccc3-c3ccccc32)C(=O)O)c(OC)c1 (stereo unspecified),growth inhibition,[1]; at 1.2 µM,-1%
same,growth inhibition,[1]; at 3.7 µM,6%
same,growth inhibition,[1]; at 11.0 µM,58%
same,growth inhibition,[1]; at 33.0 µM,98% (active)
same,growth inhibition,[1]; at 100.0 µM,98% (active)
same,growth inhibition,[2]; at 1.2 µM,3%
same,growth inhibition,[2]; at 3.7 µM,9%
same,growth inhibition,[2]; at 11.0 µM,62%
same,growth inhibition,[2]; at 33.0 µM,97% (active)
same,growth inhibition,[2]; at 100.0 µM,98% (active)
same,growth inhibition,[3]; at 1.2 µM,1%
same,growth inhibition,[3]; at 3.7 µM,9%
same,growth inhibition,[3]; at 11.0 µM,45%
same,growth inhibition,[3]; at 33.0 µM,95% (active)
same,growth inhibition,[3]; at 100.0 µM,98% (active)
same,growth inhibition,[4]; [17],5%
same,growth inhibition,[4]; [18],99% (active)
same,growth inhibition,[4]; at 50.0 µM,98.4% (active)
same,growth inhibition,[5]; at 1.2 µM,0%
same,growth inhibition,[5]; at 3.7 µM,8%
same,growth inhibition,[5]; at 11.0 µM,36%
same,growth inhibition,[5]; at 33.0 µM,96% (active)
same,growth inhibition,[5]; at 100.0 µM,97% (active)
COC1/C=C\C=C(/C)C(=O)NC2=CC(=O)C(=O)C(=C2O)CC(C)CC(OC)C(O)C(C)/C=C(\C)C1OC(N)=O (stereo unspecified),growth inhibition,[6]; at 1.2 µM,24%
same,growth inhibition,[6]; at 3.7 µM,32%
same,growth inhibition,[6]; at 11.0 µM,94% (active)
same,growth inhibition,[6]; at 33.0 µM,98% (active)
same,growth inhibition,[6]; at 100.0 µM,97% (active)
same,growth inhibition,[7]; at 1.2 µM,10%
same,growth inhibition,[7]; at 3.7 µM,-17%
same,growth inhibition,[7]; at 11.0 µM,86% (active)
same,growth inhibition,[7]; at 33.0 µM,95% (active)
same,growth inhibition,[7]; at 100.0 µM,94% (active)
same,growth inhibition,[8]; at 1.2 µM,15%
same,growth inhibition,[8]; at 3.7 µM,2%
same,growth inhibition,[8]; at 11.0 µM,3%
same,growth inhibition,[8]; at 33.0 µM,7%
same,growth inhibition,[8]; at 100.0 µM,46%
same,growth inhibition,[9]; at 1.2 µM,-10%
same,growth inhibition,[9]; at 3.7 µM,28%
same,growth inhibition,[9]; at 11.0 µM,90% (active)
same,growth inhibition,[9]; at 33.0 µM,96% (active)
same,growth inhibition,[9]; at 100.0 µM,95% (active)
same,growth inhibition,[10]; at 1.2 µM,17%
same,growth inhibition,[10]; at 3.7 µM,40%
same,growth inhibition,[10]; [17],-17%
same,growth inhibition,[10]; at 11.0 µM,94% (active)
same,growth inhibition,[10]; at 33.0 µM,96% (active)
same,growth inhibition,[10]; [18],94% (active)
same,growth inhibition,[10]; at 50.0 µM,87.5% (active)
same,growth inhibition,[10]; at 100.0 µM,95% (active)
same,growth inhibition,[11]; at 1.2 µM,-12%
same,growth inhibition,[11]; at 3.7 µM,50%
same,growth inhibition,[11]; [17],56%
same,growth inhibition,[11]; at 11.0 µM,94% (active)
same,growth inhibition,[11]; at 33.0 µM,96% (active)
same,growth inhibition,[11]; [18],97% (active)
same,growth inhibition,[11]; at 50.0 µM,89.8% (active)
same,growth inhibition,[11]; at 100.0 µM,95% (active)
same,growth inhibition,[12]; at 1.2 µM,-13%
same,growth inhibition,[12]; at 3.7 µM,-10%
same,growth inhibition,[12]; at 11.0 µM,91% (active)
same,growth inhibition,[12]; at 33.0 µM,95% (active)
same,growth inhibition,[12]; at 100.0 µM,95% (active)
same,growth inhibition,[13]; [17],13%
same,growth inhibition,[13]; [18],95% (active)
same,growth inhibition,[13]; at 50.0 µM,89.8% (active)
same,growth inhibition,[14]; at 1.2 µM,-32%
same,growth inhibition,[14]; at 3.7 µM,34%
same,growth inhibition,[14]; at 11.0 µM,94% (active)
same,growth inhibition,[14]; at 33.0 µM,95% (active)
same,growth inhibition,[14]; at 100.0 µM,94% (active)
same,growth inhibition,[15]; [17],45%
same,growth inhibition,[15]; [18],96% (active)
same,growth inhibition,[15]; at 50.0 µM,77.8% (active)
same,growth inhibition,[16]; at 1.2 µM,-6%
same,growth inhibition,[16]; at 3.7 µM,51%
same,growth inhibition,[16]; [17],67%
same,growth inhibition,[16]; at 11.0 µM,93% (active)
same,growth inhibition,[16]; at 33.0 µM,96% (active)
same,growth inhibition,[16]; [18],97% (active)
same,growth inhibition,[16]; at 50.0 µM,86.2% (active)
same,growth inhibition,[16]; at 100.0 µM,95% (active)
same,growth inhibition,[1]; at 1.2 µM,6%
same,growth inhibition,[1]; at 3.7 µM,7%
same,growth inhibition,[1]; at 11.0 µM,89% (active)
same,growth inhibition,[1]; at 33.0 µM,96% (active)
same,growth inhibition,[1]; at 100.0 µM,96% (active)
same,growth inhibition,[2]; at 1.2 µM,-5%
same,growth inhibition,[2]; at 3.7 µM,11%
same,growth inhibition,[2]; at 11.0 µM,89% (active)
same,growth inhibition,[2]; at 33.0 µM,94% (active)
same,growth inhibition,[2]; at 100.0 µM,94% (active)
same,growth inhibition,[3]; at 1.2 µM,28%
same,growth inhibition,[3]; at 3.7 µM,36%
same,growth inhibition,[3]; at 11.0 µM,91% (active)
same,growth inhibition,[3]; at 33.0 µM,96% (active)
same,growth inhibition,[3]; at 100.0 µM,95% (active)
same,growth inhibition,[4]; [17],33%
same,growth inhibition,[4]; [18],92% (active)
same,growth inhibition,[4]; at 50.0 µM,83.2% (active)
same,growth inhibition,[5]; at 1.2 µM,12%
same,growth inhibition,[5]; at 3.7 µM,3%
same,growth inhibition,[5]; at 11.0 µM,91% (active)
same,growth inhibition,[5]; at 33.0 µM,96% (active)
same,growth inhibition,[5]; at 100.0 µM,95% (active)
